Measured values as given in PubChem BioAssay AID778 (Sanford-Burnham Center for Chemical Genomics, 2007).
Out of some 96,000 compounds screened, about 20,000 (21%) were called active.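 Rule for the calls: active = CYP2C19 inhibition above a set limit at 5 µM in the primary screen (cut at about 50% in these data); inactive = the rest.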 These entries were drawn from the full list.

biological target: Cytochrome P450 2C19 (Homo sapiens) (UniProt P33261); assay: blockers of cytochrome P450 2C19 activity – biochemical, luminescence, ADME assay, primary screen (AID 778); details: CYP2C19 Supersomes, luciferin-H EGE luminescence, 30 min; at 5 µM; active compounds read high;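 note: plate controls were negative control wells for no effect and 2.5 mM tranylcypromine positive control for full effect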
Sequence (P33261 whole entry, looked up): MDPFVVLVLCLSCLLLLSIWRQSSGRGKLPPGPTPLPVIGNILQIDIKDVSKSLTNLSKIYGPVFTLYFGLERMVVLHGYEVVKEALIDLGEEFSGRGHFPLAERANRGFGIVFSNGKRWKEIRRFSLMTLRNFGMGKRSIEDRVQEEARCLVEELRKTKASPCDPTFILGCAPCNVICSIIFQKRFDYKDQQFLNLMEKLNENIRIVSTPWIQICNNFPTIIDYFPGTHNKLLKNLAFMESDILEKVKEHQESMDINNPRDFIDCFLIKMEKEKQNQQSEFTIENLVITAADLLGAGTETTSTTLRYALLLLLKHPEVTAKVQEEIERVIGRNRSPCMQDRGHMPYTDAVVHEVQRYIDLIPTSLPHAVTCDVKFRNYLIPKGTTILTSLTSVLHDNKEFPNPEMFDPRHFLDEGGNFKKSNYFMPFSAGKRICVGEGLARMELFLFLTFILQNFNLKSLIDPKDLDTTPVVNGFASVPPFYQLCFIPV

SMILES | inhibition
Cc1ccc(C(C(=O)NC2CCCCC2)N(C(=O)c2csnn2)C2CC2)o1 (centres undefined) | 50% (active)
CN(c1ccccc1)c1ccc(/C=c2\s/c(=C(/C#N)C(=O)C(C)(C)C)n(Cc3ccco3)c2=O)cc1 | 5.4% (inactive)
Cc1nnc(N(Cc2ccco2)C(=O)c2ccno2)s1 | 80.5% (active)
O=[N+]([O-])c1ccc(NCCCN2CCOCC2)c(Cl)c1 | 52% (active)
Cn1cc([N+](=O)[O-])c(C(=O)Nc2ccc3c(c2)OCCO3)n1 | 43.6% (inactive)
CC(C)CNS(=O)(=O)c1ccc(OCC(=O)Nc2ccc3c(c2)OCO3)c(Cl)c1 | -1% (inactive)
CCOc1ccc(-c2c(C)n([O-])c3c([n+]2=O)CCCC3)cc1 | 9.2% (inactive)
CCSC1=C(C#N)C(=O)n2c1cc1c2CCCC1 | 10.1% (inactive)
O=C(CSC1=NCCS1)Nc1nc(-c2ccccc2)cs1 | 22% (inactive)
Cc1ccc(N2CCN(S(=O)(=O)N(C)C)CC2)cc1Cl | 59.1% (active)
CCc1c(C)c2c(C)[nH]nc2oc1=O | 34% (inactive)
COc1cc(OC)cc(C(=O)Nc2ccc(-c3nc4ccccc4o3)c(O)c2)c1 | 22.3% (inactive)
COc1cc(OC)cc(-c2cc3nc(C4CCN(C(=O)OC(C)(C)C)CC4)cc(=O)n3[nH]2)c1 | 2.8% (inactive)
Cc1nc2c(-c3ccc(F)cc3)c(C)nn2c(C)c1CCC(=O)NCc1ccco1 | 41.7% (inactive)
CC12CCC(C(=O)N(CCC#N)CCC#N)(CC1=O)C2(C)C (centres undefined) | -14% (inactive)
CC(C)c1ccc(N2CC(C(=O)Nc3nccs3)CC2=O)cc1 (centres undefined) | 59.1% (active)
CCc1ccccc1NC(=O)CN(C)S(=O)(=O)c1ccc2c(c1)c(=O)n(C)c(=O)n2C | 7.1% (inactive)
CC(C)COC(=O)c1ccc(NC(=O)C2C3C=CC(C3)C2C(=O)O)cc1 (centres undefined) | 54.2% (active)
O=c1c2[nH]c3ccc(Cl)cc3c2ncn1Cc1ccccn1 | 10.9% (inactive)
Cc1c(NC(=O)C(C)OC(=O)c2cc3c4ccccc4n(C)c3s2)c(=O)n(-c2ccccc2)n1C (centres undefined) | 3.3% (inactive)
Cc1ccc(CNC(=O)COc2ccc(S(=O)(=O)NC(C)C)cc2)cc1 | 38.8% (inactive)
O=C(c1cnn2ccccc12)N1CCc2ccccc21 | 25.2% (inactive)
Nc1nonc1-c1noc(-c2ccc(Br)o2)n1 | 47.6% (inactive)
CCOC(=O)C1=C(c2ccccc2)O/C(=C(/C(=O)OC)C(F)(F)F)S1 | 11.1% (inactive)
CCn1c(COc2ccc(OC)cc2)nnc1SCC(=O)Nc1cc(OC)ccc1OC | 65.9% (active)

SMILES | inhibition
O=C(O)C1CCCCC1C(=O)Nc1ccc(Cl)cc1 (centres undefined) | 29.9% (inactive)
COCCn1c(=O)[nH]c2cc(C(=O)NCc3cccnc3)ccc2c1=O | 3.1% (inactive)
COC(=O)c1c(-c2cccs2)csc1NC(=O)CSc1ncnc2sc(C)c(C)c12 | 16.1% (inactive)
Cc1cc(C)c2c(n1)nn1c(-n3ccnc3)cc(C)nc21 | 4.7% (inactive)
Cc1occc1C(=O)NNC(=S)NCC(C)C | 74.6% (active)
Cc1ccc(-n2ncc3c(Nc4cccc(C(=O)O)c4)ncnc32)cc1 | -20% (inactive)
N#CC1=C(N)Oc2cc(O)ccc2C1C1CCCCC1 (centres undefined) | 35.8% (inactive)
Cc1noc(C)c1CSc1nnc2ccc3ccccc3n12 | 23.4% (inactive)
N#CCCN1CCN(S(=O)(=O)c2ccc(S(=O)(=O)NC3CCCCC3)cc2)CC1 | 13.3% (inactive)
CCOc1ccc(C(=O)Nc2cc(OC)ccc2OC)cc1 | 77% (active)
S=C1NC(c2ccccc2)=NCN1c1ccc(Br)cc1 | 52.3% (active)
CCCN1CCN(C(=O)Cn2ncc3ccccc32)CC1 | 12.6% (inactive)
CCN1CCc2c(C#N)c(NCc3ccccc3)nc(NCCO)c2C1 | 9% (inactive)
CCOC(=O)c1ccc(-c2ccc(C(=O)Nc3cccnc3)o2)cc1 | 14.1% (inactive)
COc1ccc(CCNC(=O)c2ccco2)cc1 | 55.3% (active)
Clc1cccc(-c2nc3nc4ccccc4nc3n2Cc2ccco2)c1 | 1.8% (inactive)
O=C(Nc1nc2ccc(S(=O)(=O)N3CCCC3)cc2s1)C1CCCO1 (centres undefined) | -2.2% (inactive)
Cc1ccc(C(=O)N(CN2CCCC2=O)c2ccc(F)cc2)cc1 | -14.3% (inactive)
COc1ccc2oc(=O)c(C(=O)N3CCN(c4ccccc4F)CC3)cc2c1 | 9.7% (inactive)
c1ccc(-c2cn3cccnc3n2)cc1 | 1.9% (inactive)
Cc1nn2c(c1-c1ccccc1)N=C(c1ccco1)CC2c1ccccc1 (centres undefined) | 66.2% (active)
O=C(c1ccc2c(c1)OCO2)N1CCN(C(=O)c2ccco2)CC1 | 17% (inactive)
O=C(CSc1n[nH]c(-c2cccnc2)n1)Nc1ccnc2ccccc12 | 15% (inactive)
Oc1c(C(c2cccs2)N2CCN(c3ccc(F)cc3)CC2)sc2ncnn12 (centres undefined) | 87.6% (active)
Oc1c(C(c2ccco2)N2CCC3(CC2)OCCO3)sc2ncnn12 (centres undefined) | 68.4% (active)

SMILES | inhibition
O=C(c1ccco1)N1CCN(c2cccc(Cl)c2)CC1 | 19.9% (inactive)
CCOc1ccc(NC(=O)CCS(=O)(=O)c2ccc3c(c2)CCCN3C(=O)CC)cc1 | 3.3% (inactive)
Clc1ccc(-n2nnnc2CN2CCCCC2)cc1Cl | 27.7% (inactive)
CCOc1ccc(C(=O)NCCCN2CCCC2=O)cc1 | 15.8% (inactive)
O=C(/C=C/c1ccc(Cl)cc1Cl)NCc1ccco1 | 31.8% (inactive)
c1ccc(-n2nnnc2N2CCOCC2)cc1 | 33.5% (inactive)
Cc1noc(NS(=O)(=O)c2ccc(N3CC(O)=C(c4ccccc4)C3=N)cc2)c1C | -16.7% (inactive)
Cn1c(=O)n(C)c2cc(/C=N/NC(=O)c3cccc(Br)c3)ccc21 | 6.4% (inactive)
CC(C)Cc1nc(N2CCOCC2)c(C#N)c2c1CCC2 | 39.8% (inactive)
COc1ccc(C2=NOC3(CC(=O)N(c4ccc(C)cc4)C3=O)C2)cc1 (centres undefined) | -13.3% (inactive)
O=P(O)(CN1CCCCC1)CN1CCCCC1 | -0.9% (inactive)
COCCOC(=O)c1sc(=S)n(CCOC)c1N | 47.6% (inactive)
COc1cccc(NC(=O)c2ccccc2SC)c1 | 6.7% (inactive)
c1ccc2cc3[nH]c(CN4CCCCC4)nc3cc2c1 | 82.7% (active)
Cc1ccc(C(=O)NNC(=O)c2cc3cc4ccccc4nc3s2)cc1 | -3.1% (inactive)
CC1CC(c2ccccc2)n2nc(NC(=O)c3cccs3)nc2N1 (centres undefined) | 7.3% (inactive)
Cc1cccc(NC(=O)C2CCN(S(=O)(=O)c3cccc4cccnc34)CC2)c1 | 40.7% (inactive)
Cc1cc(N2CCCC2=O)cc(C)c1S(N)(=O)=O | -13.1% (inactive)
C=CCNC(=O)CCCOc1cccc(C)c1 | 17.5% (inactive)
Cc1ccc(-c2cc(C(=O)Nc3nn[nH]n3)c3ccccc3n2)c(C)c1 | -11% (inactive)
Cn1c(=O)c2c(nc(SCC(=O)Nc3ccccc3N3CCCCC3)n2C)n(C)c1=O | 86.6% (active)
Fc1ccccc1OCCSc1nc2ccccc2o1 | 46.8% (inactive)
CCOCCCNC(=O)C(NC(=O)c1ccc(=O)[nH]c1)c1ccc(Cl)cc1 (centres undefined) | -4.8% (inactive)
Cc1ccsc1/C=C1\SC(N2CCOCC2)=NC1=O | 29% (inactive)
Cc1nnc(SCC(N)=O)n1CC1CCCO1 (centres undefined) | 8% (inactive)

SMILES | inhibition
COc1ccc(-c2nnc(SC(=O)N3c4ccccc4Sc4ccccc43)o2)cc1 | 11.9% (inactive)
Cc1cc(=O)[nH]c(SCC(N)=O)c1C#N | -8.9% (inactive)
COc1ccc(-c2csc3nc(-c4ccccc4F)oc(=O)c23)cc1OC | 25.3% (inactive)
Cc1c(C(=O)Nc2ccccc2Cl)oc2ccc(S(=O)(=O)N3CCC4(CC3)OCCO4)cc12 | 7.5% (inactive)
c1nc(COc2nsnc2N2CCOCC2)cs1 | 53.5% (active)
CN(C)c1nc2n(c(=O)n1)CCO2 | -6% (inactive)
COc1ccc(S(=O)(=O)N2CCN(c3ncnc4c(-c5ccccc5)nsc34)CC2)cc1 | 38.2% (inactive)
CC1CCCC(C)N1C(=O)CN1CCN(c2nc(-c3ccc(F)cc3)cs2)CC1 (centres undefined) | 7.4% (inactive)
COC(=O)Nc1sc2nc(C)cc(C)c2c1-n1cccc1 | 19.5% (inactive)
COc1ccc(N2CCN(Cc3ccc(Br)s3)CC2)cc1 | 96.1% (active)
COc1cc2c(cc1NC(=O)CN1CCN(S(=O)(=O)c3ccc(F)cc3)CC1)oc1ccccc12 | 11.9% (inactive)
N#Cc1cc([N+](=O)[O-])ccc1Oc1cccc(/C=N/NC(=O)c2ccc(Cl)cc2)c1 | 41.8% (inactive)
C/C(=N\NS(=O)(=O)c1ccc(Br)cc1)c1cccs1 | 69.6% (active)
CCOCCn1c(C(C)C)nc2ccccc21 | 15.5% (inactive)
CC1(C)CC(=O)C=C(NC2CC(C)(C)NC(C)(C)C2)C1 | -1.1% (inactive)
O=C(Cn1cc(/C=N/NC(=O)c2cccc(C(F)(F)F)c2)c2ccccc21)Nc1ccc(F)cc1 | 9.9% (inactive)
CCOC(=O)c1cc(-c2ccc(Cl)s2)nc2c1c(C)nn2C | 17.2% (inactive)
Cc1ccc(-c2nnc(C)c(N3CC(C)OC(C)C3)n2)cc1 (centres undefined) | 7.3% (inactive)
CC(C)Oc1ccc(CCc2n[nH]c(=S)n2Cc2ccccc2)cc1 | 16.7% (inactive)
CCCc1cc(-c2n[nH]c(=S)n2Cc2ccccc2)cs1 | 5.4% (inactive)
N#Cc1ccc(Oc2cc(C(F)(F)F)nc(-c3ccccn3)n2)cc1 | 6.7% (inactive)
O=C(COc1ccccc1)NCCc1nc2ccccc2[nH]1 | 65.9% (active)
COc1ccccc1-c1c(C)nn2c(C)c(C(C)=O)cnc12 | 55% (active)
O=C(Nc1sc2c(c1-c1nc3ccccc3[nH]1)CCCC2)C1CC1 | 9.4% (inactive)
